The full data set covers some 8,800 targets. This sample favours those with a hit. About 0.5% of all pairs of compound and target were hits.
The targets below were run with C1COCCN1CCN2C3=CC=CC=C3N=C2NC(=O)C4=CC(=CC=C4)[N+](=O)[O-] [IRAK-1-4 Inhibitor I] (assay: log2 fold change, soluble protein after heating vs DMSO (PISA); higher = thermal stabilisation; K562 lysate, 10 uM; active = over 0.2 and 3.5 SD of the protein, either way, in both replicates (recomputed)).
Procedure, shortened: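 K562 pellets were dounce-homogenised in PBS pH 7.4 with 1 mM MgCl2, and the crude extract at 1 mg/mL protein was treated with 10 μM compound for 30 min. Aliquots were heated for 3 min across 48°C-58°C, pooled, and brought to 0.5% NP-40 at 4°C; soluble protein was the supernatant after 21,000xg for 90 min. Soluble protein was quantified by TMTpro 16plex LC-MS/MS with channel sums equalised, and reported as log2 fold change in thermal stability against DMSO controls, with values from duplicates.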

Chain of UniProt Q86V48 (Q86V48 whole entry, looked up): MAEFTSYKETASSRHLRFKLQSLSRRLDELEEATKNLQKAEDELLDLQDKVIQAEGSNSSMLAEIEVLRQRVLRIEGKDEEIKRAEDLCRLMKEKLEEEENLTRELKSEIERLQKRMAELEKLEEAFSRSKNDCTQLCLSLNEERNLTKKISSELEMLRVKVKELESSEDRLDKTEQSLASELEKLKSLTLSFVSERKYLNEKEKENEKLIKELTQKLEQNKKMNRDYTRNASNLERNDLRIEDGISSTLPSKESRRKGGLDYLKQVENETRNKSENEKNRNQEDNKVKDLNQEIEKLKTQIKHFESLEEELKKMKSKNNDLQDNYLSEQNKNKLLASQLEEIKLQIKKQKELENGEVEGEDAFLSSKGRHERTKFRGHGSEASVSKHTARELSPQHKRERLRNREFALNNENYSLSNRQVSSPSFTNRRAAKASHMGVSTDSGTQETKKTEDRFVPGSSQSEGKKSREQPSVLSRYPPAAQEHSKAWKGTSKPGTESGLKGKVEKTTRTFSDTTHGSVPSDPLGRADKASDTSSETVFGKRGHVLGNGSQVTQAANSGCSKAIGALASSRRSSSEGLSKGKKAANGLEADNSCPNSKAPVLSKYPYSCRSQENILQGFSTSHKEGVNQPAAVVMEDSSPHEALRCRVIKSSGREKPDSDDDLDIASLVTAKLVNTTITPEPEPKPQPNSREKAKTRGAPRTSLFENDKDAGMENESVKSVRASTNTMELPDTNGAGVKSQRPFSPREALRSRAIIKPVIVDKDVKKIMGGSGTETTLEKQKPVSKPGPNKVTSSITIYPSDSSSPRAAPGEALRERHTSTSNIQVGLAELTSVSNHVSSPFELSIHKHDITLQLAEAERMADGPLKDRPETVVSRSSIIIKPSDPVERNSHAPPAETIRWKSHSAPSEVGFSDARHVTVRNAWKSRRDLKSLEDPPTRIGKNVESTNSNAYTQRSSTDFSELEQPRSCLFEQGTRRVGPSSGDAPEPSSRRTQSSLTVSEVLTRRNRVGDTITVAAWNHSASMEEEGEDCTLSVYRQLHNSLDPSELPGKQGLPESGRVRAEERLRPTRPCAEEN
Chain of UniProt Q9UFC0 (Q9UFC0 whole entry, looked up): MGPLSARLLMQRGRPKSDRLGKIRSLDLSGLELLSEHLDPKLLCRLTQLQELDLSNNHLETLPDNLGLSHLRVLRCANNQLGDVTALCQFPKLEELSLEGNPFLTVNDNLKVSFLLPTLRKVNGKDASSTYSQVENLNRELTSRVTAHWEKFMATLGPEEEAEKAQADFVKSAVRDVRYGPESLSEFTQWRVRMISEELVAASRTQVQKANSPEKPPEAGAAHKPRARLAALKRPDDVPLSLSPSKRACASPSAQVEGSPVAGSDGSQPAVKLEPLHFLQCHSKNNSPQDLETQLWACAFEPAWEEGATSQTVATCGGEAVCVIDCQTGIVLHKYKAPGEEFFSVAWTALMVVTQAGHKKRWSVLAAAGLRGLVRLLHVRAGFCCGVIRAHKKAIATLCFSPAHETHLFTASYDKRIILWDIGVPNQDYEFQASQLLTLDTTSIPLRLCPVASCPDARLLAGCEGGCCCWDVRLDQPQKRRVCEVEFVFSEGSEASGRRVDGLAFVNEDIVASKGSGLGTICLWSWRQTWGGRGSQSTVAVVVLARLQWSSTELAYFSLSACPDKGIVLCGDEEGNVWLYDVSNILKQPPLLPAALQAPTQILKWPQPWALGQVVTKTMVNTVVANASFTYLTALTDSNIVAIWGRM
Chain of UniProt Q9H089 (Q9H089 whole entry, looked up): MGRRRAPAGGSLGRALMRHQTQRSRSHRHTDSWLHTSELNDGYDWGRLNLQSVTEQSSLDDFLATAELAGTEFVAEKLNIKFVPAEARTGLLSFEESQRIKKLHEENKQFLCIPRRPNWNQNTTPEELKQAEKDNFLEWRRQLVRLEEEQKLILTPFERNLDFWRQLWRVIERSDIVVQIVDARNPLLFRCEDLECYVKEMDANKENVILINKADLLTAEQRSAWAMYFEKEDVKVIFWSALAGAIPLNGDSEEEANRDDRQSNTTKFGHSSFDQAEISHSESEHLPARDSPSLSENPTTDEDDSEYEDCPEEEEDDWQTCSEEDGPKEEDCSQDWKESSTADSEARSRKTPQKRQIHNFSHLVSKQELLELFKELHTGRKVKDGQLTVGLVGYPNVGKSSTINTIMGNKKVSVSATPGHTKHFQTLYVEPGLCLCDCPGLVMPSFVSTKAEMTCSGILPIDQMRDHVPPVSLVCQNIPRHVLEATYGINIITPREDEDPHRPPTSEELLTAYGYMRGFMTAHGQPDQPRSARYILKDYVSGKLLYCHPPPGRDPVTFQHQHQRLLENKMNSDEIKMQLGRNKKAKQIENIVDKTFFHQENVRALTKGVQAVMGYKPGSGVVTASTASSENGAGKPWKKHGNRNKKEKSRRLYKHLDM
Chain of UniProt Q14149 (Q14149 whole entry, looked up): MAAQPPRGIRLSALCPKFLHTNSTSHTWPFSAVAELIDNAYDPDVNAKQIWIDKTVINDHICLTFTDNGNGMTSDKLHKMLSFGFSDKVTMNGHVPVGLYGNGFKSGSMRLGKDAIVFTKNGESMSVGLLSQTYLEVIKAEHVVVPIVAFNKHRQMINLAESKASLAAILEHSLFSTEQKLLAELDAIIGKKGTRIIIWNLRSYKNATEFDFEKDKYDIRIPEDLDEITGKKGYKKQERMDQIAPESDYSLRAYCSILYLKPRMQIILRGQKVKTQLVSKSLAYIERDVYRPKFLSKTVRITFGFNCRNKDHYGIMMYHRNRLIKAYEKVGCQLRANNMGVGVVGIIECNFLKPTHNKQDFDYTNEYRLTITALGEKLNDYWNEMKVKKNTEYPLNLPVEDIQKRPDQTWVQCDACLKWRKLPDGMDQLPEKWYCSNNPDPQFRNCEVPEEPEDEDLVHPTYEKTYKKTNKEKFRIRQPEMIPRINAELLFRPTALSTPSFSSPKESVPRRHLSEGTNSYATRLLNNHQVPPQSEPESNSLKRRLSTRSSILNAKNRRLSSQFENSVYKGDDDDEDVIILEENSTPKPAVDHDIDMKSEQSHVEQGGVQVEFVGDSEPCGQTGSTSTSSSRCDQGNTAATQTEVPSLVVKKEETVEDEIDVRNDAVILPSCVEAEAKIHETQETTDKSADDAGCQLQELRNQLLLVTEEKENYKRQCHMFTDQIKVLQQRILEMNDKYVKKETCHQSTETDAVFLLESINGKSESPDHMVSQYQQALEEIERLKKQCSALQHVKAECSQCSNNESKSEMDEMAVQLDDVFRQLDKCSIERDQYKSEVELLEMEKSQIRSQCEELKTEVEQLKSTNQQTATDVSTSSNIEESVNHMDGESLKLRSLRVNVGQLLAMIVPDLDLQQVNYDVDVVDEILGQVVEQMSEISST
Chain of UniProt Q92615 (Q92615 whole entry, looked up): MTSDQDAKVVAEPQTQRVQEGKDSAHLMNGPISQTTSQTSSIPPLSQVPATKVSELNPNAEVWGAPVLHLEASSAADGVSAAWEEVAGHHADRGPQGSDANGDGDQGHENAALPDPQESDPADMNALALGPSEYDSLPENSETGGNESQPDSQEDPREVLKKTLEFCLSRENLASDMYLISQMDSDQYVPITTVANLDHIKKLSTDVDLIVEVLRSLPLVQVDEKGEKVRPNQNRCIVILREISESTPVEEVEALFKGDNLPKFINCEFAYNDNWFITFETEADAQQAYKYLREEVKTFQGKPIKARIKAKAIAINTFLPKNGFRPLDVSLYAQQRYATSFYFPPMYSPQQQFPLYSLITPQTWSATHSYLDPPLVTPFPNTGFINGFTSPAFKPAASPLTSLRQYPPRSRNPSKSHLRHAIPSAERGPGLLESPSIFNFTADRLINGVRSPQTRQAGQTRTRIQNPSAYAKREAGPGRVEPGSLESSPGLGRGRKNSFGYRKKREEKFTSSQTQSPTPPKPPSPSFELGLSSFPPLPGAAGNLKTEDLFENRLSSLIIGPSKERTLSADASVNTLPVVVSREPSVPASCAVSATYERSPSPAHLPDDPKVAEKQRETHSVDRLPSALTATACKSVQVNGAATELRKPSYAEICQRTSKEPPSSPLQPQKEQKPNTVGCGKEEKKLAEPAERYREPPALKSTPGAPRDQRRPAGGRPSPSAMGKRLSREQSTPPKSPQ
Chain of UniProt Q8NF37 (Q8NF37 whole entry, looked up): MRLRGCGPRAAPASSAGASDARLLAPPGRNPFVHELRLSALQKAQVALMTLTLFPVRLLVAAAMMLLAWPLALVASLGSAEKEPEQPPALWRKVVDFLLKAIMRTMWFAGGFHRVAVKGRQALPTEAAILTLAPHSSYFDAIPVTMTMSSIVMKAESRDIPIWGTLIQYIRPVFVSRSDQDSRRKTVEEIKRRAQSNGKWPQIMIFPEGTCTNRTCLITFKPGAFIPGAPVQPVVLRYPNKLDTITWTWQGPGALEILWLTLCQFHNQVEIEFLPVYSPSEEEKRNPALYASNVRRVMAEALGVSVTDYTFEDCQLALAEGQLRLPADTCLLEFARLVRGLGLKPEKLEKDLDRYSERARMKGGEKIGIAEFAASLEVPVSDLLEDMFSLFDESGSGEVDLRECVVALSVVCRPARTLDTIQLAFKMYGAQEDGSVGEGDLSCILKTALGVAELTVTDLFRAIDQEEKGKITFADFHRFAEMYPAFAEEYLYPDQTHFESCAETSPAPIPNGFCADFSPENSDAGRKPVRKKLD
Chain of UniProt Q9HD34 (Q9HD34 whole entry, looked up): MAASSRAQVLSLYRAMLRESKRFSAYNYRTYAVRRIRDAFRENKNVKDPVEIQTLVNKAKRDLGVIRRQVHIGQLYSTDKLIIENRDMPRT
Chain of UniProt Q68D91 (Q68D91 whole entry, looked up): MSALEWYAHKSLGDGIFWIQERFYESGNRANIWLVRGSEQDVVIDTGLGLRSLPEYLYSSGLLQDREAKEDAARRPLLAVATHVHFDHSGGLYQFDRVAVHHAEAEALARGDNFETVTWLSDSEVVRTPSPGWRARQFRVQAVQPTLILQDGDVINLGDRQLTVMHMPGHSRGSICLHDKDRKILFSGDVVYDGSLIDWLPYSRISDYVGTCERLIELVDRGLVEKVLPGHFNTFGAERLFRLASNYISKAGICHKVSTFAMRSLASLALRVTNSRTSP

log2 fold change, inactive:
KIF4A (UniProt O95239) -0.01
MBLAC2 (UniProt Q68D91) -0.027
MAP2K1 (UniProt Q02750) 0.011
MIPEP (UniProt Q99797) -0.004
LARS (UniProt Q9P2J5) -0.032
LSM8 (UniProt O95777) 0.028
MAP2K7 isoform 4 (UniProt O14733) -0.123
MAPKAPK3 (UniProt Q16644) -0.035
LARP4B (UniProt Q92615) -0.025
MAPK6 (UniProt Q16659) -0.027
MAP11 (UniProt Q8WVR3) -0.02
MICB, A0A140T979 0.023
LPCAT1 (UniProt Q8NF37) 0.04
METTL7A (UniProt Q9H8H3) 0.036
MAP4K4 isoform 3 (UniProt O95819) 0.059
LLGL1 (UniProt Q15334) -0.136
MAP3K4 (UniProt Q9Y6R4) -0.013
KIF14 (UniProt Q15058) -0.014
LAGE3 (UniProt Q14657) 0.06
KMT2A isoform 3 (UniProt Q03164) 0.07
LUZP1 (UniProt Q86V48) 0.085
MRPL15 (UniProt Q9P015) 0.034
MPZL1 (UniProt O95297) 0.015
MORC3 (UniProt Q14149) -0.011
LYRM4 (UniProt Q9HD34) 0.005
MLLT11 (UniProt Q13015) 0.044
LRCH3 (UniProt Q96II8) 0.028
KNOP1 (UniProt Q1ED39) 0.123
MRPL46 (UniProt Q9H2W6) 0.035
LPIN1 isoform 7 (UniProt Q14693) 0.034
MAPK12 (UniProt P53778) -0.048
LSG1 (UniProt Q9H089) -0.048
MBOAT2 (UniProt Q6ZWT7) -0.065
MAPKAPK5 (UniProt Q8IW41) -0.049
LRWD1 (UniProt Q9UFC0) -0.02
MPI (UniProt P34949) 0.035
MMS19 isoform 8 (UniProt Q96T76) 0.004
MRPL19 (UniProt P49406) 0
